The text below walks through data of PubChem BioAssay AID434958 (Southern Research Specialized Biocontainment Screening …, 2010).

In all, about 1,200 compounds went through this assay and about 400 (33%) were called active. How the calls were made is not given here. A selection follows. Entries that show only a call come without a potency. Potency and affinity values are given separately.

The test in a line: mammalian cell cytotoxicity, dose response, cytotoxicity control (AID 434958).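 Further: cells exposed to compound for 72 hours before readout.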 The settings on record: cytotoxicity counter-screen; series mostly up to 40 µM.
`c1ccc(-c2noc(-c3cccc4ccccc34)n2)cc1`: the outcome was inactive.

On to `O=C(CC(=O)c1ccccc1)Nc1ccc2c(c1)OCCO2`, for which the result was inactive.

On to `Cc1ccc(CC(=O)Nc2nc3ccccc3[nH]2)cc1C`, for which the molecule was classed as inactive.

Consider `O=C(Cc1ccccc1Cl)Nc1nc2ccccc2[nH]1`, for which the molecule was called inactive.

As to `COc1ccc2sc(-c3ccc(N(C)C)cc3)c(C#CC(C)(C)O)c2c1`, the outcome was inactive.

`CSc1nnc(C)c(/C=C/Nc2ccc(Cl)cc2)n1`: the molecule was classed as inactive.

Regarding `Cn1cc(C(=O)N/N=C/C(Br)=C\c2ccccc2)ccc1=O`, the outcome was inactive.

As for `CCOc1cc(C(=O)N2CCC(CC3CC(c4ccccc4)=NO3)(C(=O)NCc3ccc(OC)cc3)CC2)cc(OCC)c1OCC` (stereo not given), the call was inactive.

In the case of `CC/C(=N\NC(=S)NC(C)C)c1ccc(OC)c(OC)c1`, the outcome was inactive.

As for `c1ccc(-n2c3ccccc3c3ccccc32)cc1`, the outcome was inactive.

As to `CSc1cccc(NC(=O)c2ccc(Cl)nc2)c1`, the outcome was inactive.

Take `O=C(N[C@@H](Cc1ccccc1)C(=O)CCl)OCc1ccccc1`: the outcome was inactive.

As to `CC(C)C[C@H](NC(=O)c1nc[nH]c1C(=O)N1CCN(C(=O)OC(C)(C)C)CC1)C(=O)OCc1ccccc1`, the result was inactive.

Turning to `C/C(=N\NC(=O)c1cccc(Cl)c1)c1cccc(NC(=O)C(C)C)c1`, the call was inactive.

For `O=C1CC(Nc2ccc(N3CCOCC3)cc2)C(=O)N1C1CCCCC1` (stereo not given), the outcome was inactive.

Turning to `O=C(O)CCN1C(=O)/C(=C/c2ccc(-c3nc4ccccc4s3)o2)SC1=S`, the molecule was called inactive.

With `COc1ccc(-c2cc3nc(C)cc(N4CC(C)CC(C)C4)n3n2)cc1` (stereo not given), the molecule was classed as inactive.

Take `C/C(CC(=O)Nc1c(C)cc(C)cc1C)=N\NC(=O)c1cnccn1`: the result was inactive.

For the molecule `O=C(OCC(=O)N1CCc2ccccc21)c1ccc(Cl)nc1`, the result was inactive.

Regarding `Cc1cc(NC(=O)CCS(=O)(=O)c2nc(-c3ccccc3)cc(C(F)(F)F)n2)no1`, the molecule was classed as inactive.

For the molecule `CC/C(=N\NC(=O)c1ccc(N(C)C)cc1)c1ccccc1`, the outcome was inactive.

For `O=C(COn1nnc2ccc(Cl)cc21)NC12CC3CC(CC(C3)C1)C2`, the call was inactive.

Take `CCc1ccc(NC(=O)C2C3/C=C\CCCCC32)cc1` (stereo not given): the result was inactive.

As to `CCOC(=O)/C=C/c1ccc2c(c1)S(=O)(=O)N(Cc1ccc(OC)cc1)[C@H]2CC(=O)OCC`, the molecule was called inactive.

Take `O=C(COC(=O)C1=COCCO1)Nc1ccc2c(c1)OCO2`: the result was inactive.

As for `CCOC(=O)c1c(C)[nH]c(N=Nc2ccccc2Cl)c1C`, the outcome was inactive.

On to `COCCCNCCOCCOc1ccc(C)cc1Br`, for which the outcome was inactive.

With `COc1cccc(NC(=S)Nc2cc(C)cc(C)n2)c1`, the molecule was classed as inactive.

Regarding `O=C(O)c1cc(-c2ccco2)nc2ccc(Br)cc12`, the molecule was called inactive.

Regarding `CN(C)S(=O)(=O)n1cc(/C=C(\NC(=O)c2ccccc2)C(=O)NCCN2CCOCC2)c2ccccc21`, the molecule was called inactive.
